Source: PubChem BioAssay
CYP2C9 inh: inhibitors of human CYP2C9; 96,000 compounds, 20% hits; CYP2C9 Supersomes, luciferin-H conversion, luminescence; P11712; inhibition, % at 5 µM;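 active = blocking of liver enzyme CYP2C9 beyond about 50% at 5 µM, limit read from the data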
Target sequence (P11712 whole entry, looked up): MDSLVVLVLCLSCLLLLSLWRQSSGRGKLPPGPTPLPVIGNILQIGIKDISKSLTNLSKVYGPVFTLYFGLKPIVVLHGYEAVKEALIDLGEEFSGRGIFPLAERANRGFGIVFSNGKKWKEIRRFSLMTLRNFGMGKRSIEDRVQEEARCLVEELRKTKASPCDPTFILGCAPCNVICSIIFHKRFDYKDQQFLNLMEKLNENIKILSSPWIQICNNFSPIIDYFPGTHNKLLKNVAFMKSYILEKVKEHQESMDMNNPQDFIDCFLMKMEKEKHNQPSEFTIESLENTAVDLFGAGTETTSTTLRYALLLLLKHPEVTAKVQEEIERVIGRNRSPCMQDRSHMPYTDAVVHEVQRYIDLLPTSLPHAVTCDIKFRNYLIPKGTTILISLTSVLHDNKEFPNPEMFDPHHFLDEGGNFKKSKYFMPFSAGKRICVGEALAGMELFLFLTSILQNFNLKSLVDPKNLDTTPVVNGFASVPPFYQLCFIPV
CYP2C19 activ: cytochrome P450 2C19 (human) activation; 96,000 tested, under 10 active; activation factor at 5 µM; recombinant CYP2C19, luciferin-H EGE luminescence; hits give high values; 0 = fully inhibited enzyme, 1 = untreated enzyme; P33261;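 active = activation factor of at least 2 at 5 µM in the primary screen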;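 note: 0 = wells with 2.5 mM tranylcypromine and 1 = vehicle-only wells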
CYP2C19 inh: blocks human cytochrome P450 2C19. P33261. CYP2C19 Supersomes, luciferin-H EGE luminescence, 30 min. inhibition, % at 5 µM. 96,000 compounds, 21% hits;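 active = CYP2C19 inhibition above a set limit at 5 µM in the primary screen, cut at about 50% in these data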;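 note: plate controls were negative control wells for no effect and 2.5 mM tranylcypromine positive control for full effect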
Cav3 T inh: human Cav3.2 channel inhibition, primary screen; B-score at 10 µM; AID 449739; 100,000 compounds, 4% hits; Cav3.2-expressing cells, Fluo-4 calcium fluorescence FDSS; hits give low values; O95180;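 active = single-dose well whose peak fluorescence ratio is a statistical outlier from its plate by either plate-standardised score or position-corrected B-score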
CYP2C9 activ: increases human cytochrome P450 2C9 activity. recombinant CYP2C9, luciferin-H conversion, luminescence; hits give high values; factor 1 = untreated enzyme, 0 = blocked. activation factor at 5 µM. P11712. 96,000 compounds, 1.4% hits;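 active = activation factor of 2 or more for CYP2C9 at a 5 µM dose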;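 note: 0 = sulfaphenazole-blocked wells and 1 = vehicle-only wells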
The depositor's hits bear a star; nt = no result given. The list is not random: actives were taken first. Their share in the collection is about 27%.

SMILES | CYP2C9 inh | CYP2C19 activ | CYP2C19 inh | Cav3 T inh | CYP2C9 activ
CC(C)CNC(=O)c1cccc(C(=O)NCC(C)C)c1 | 33 | 0.6 | 38 | 0.67 | 0.7
COc1ccc(-c2c(C)n([O-])c(C)c(C)[n+]2=O)cc1 | -4 | 1 | -4 | 0.58 | 1
Cn1c(NC(=O)c2ccccc2)c(-c2cccs2)c(=O)c2ccccc21 | 84* | 1.1 | -15 | 0.005 | 0.2
CSc1ccccc1NC(=O)COc1ccc(S(=O)(=O)N2CCCC2)cc1 | 80* | 0.9 | 14 | -0.43 | 0.2
CC(C)(NO)/C(=N/O)c1cccs1 | -4 | 1 | 2 | -0.037 | 1
CCCCNC(=O)C1CC(=O)N(c2ccc(OC)cc2)C1c1ccc(OC)cc1 (stereo not drawn) | 17 | 0.7 | 29 | 0.13 | 0.8
O=C(CCNC(=O)c1ccc(Br)o1)NCc1ccccn1 | nt | nt | nt | 0.53 | nt
CN(C1CCCCC1)S(=O)(=O)c1ccc(NC(=S)NC(=O)c2cccs2)cc1 | 36 | 0.6 | 44 | -5.7* | 0.6
O=C(NCc1ccccc1)C(c1ccc(F)cc1)N(Cc1ccc2c(c1)OCO2)C(=O)Cn1nnc(-c2cccs2)n1 (stereo not drawn) | nt | nt | nt | -5.1* | nt
Cc1cc(SCC(N)=O)nc(SCC(=O)c2ccccc2)n1 | 4 | 0.8 | 20 | 0.8 | 1
COC(=O)c1sc(S(=O)(=O)Nc2ccc3cn[nH]c3c2)c(C(=O)OC)c1C | 92* | 0.5 | 52* | -0.61 | 0.1
CC(C)C(NC(=O)c1cccs1)c1nnc(SCC(=O)Nc2nccs2)n1C (stereo not drawn) | 41 | 0.9 | 6 | 0.33 | 0.6
COc1ccc(OC)c(NS(=O)(=O)c2ccc(NC(C)=O)cc2)c1 | 29 | 0 | 100* | 0.34 | 0.7
O=C(CN(Cc1ccco1)C(=O)c1cc(=O)[nH]c2ccccc12)Nc1ccccc1Br | nt | nt | nt | 0.52 | nt
Cc1ccc(OCC(=O)N2CCN(C(=O)CCC3CCCC3)CC2)cc1 | 56* | 0.4 | 56* | -2 | 0.4
COc1cc2[nH]c(=S)n(NC(=O)CC(C)C)c(=O)c2cc1OC | 2 | 1 | 2 | -0.0092 | 1
c1cncc(-c2nn[nH]n2)c1 | 7 | 1 | 1 | 1.3 | 0.9
CC(Sc1nnc(-c2ccc(Cl)cc2)n1C)C(N)=O (stereo not drawn) | -4 | 1 | -1 | -0.011 | 1
Cc1cccc(C(=O)Nc2ccccc2SCC2CSc3nc4ccccc4c(=O)n32)c1 (stereo not drawn) | 10 | 0.8 | 22 | nt | 0.9
CCn1c(COc2ccc(C)cc2)nnc1SCC(=O)Nc1cc(OC)ccc1OC | 48 | 0.1 | 90* | -3 | 0.5
O=C(NCc1cccs1)Nc1cccc(Cl)c1 | nt | nt | nt | 0.56 | nt
COc1ccc(-n2nnnc2SCC(=O)NCc2ccco2)cc1OC | -124 | 0.8 | 19 | 0.87 | 2.2*
O=C(C1CCCN(S(=O)(=O)c2cccc3nsnc23)C1)N1CCN(c2ccccn2)CC1 (stereo not drawn) | 76* | 0.7 | 29 | 0.55 | 0.2
CN(C)c1ccc(C(=S)NCc2ccco2)cc1 | 37 | 0.1 | 88* | 0.36 | 0.6
O=C(OCc1ccc2c(c1)OCO2)c1ccc(S(=O)(=O)N2CCCC2)cc1 | 97* | 0.2 | 83* | -0.59 | 0
SMILES | CYP2C9 inh | CYP2C19 activ | CYP2C19 inh | Cav3 T inh | CYP2C9 activ
COc1ccc(-c2nc(-c3ccc(C(=O)O)cc3)no2)cc1 | nt | nt | nt | 0.77 | nt
CCOc1ccccc1-c1nc(-c2cc3ccccc3nc2OC)no1 | 0 | 0.9 | 6 | 0.066 | 1
Cc1ccc(CNC(=O)CCCNS(=O)(=O)c2cccc3nonc23)cc1 | -10 | 0.6 | 38 | 1 | 1.1
O=S(=O)(NCc1cc(-c2ccccc2)no1)c1ccc(Cl)cc1 | 5 | 0.2 | 78* | -1.2 | 0.9
N#Cc1nc(-c2ccccc2F)oc1NCCN1CCOCC1 | 27 | 0.4 | 64* | 0.38 | 0.7
Cc1ccc(C2CC(c3cccs3)=NN2C(=O)c2ccc(Br)o2)cc1 (stereo not drawn) | 43 | 0.7 | 30 | -4* | 0.6
O=C(Cn1cc2c(n1)CCCC2)Nc1cc(-c2cccc(Cl)c2)no1 | 57* | 0.7 | 26 | -2.5 | 0.4
CCOC(=O)C(Sc1cc(C)nc(N)n1)C(C)=O (stereo not drawn) | 3 | 1.1 | -8 | 0.82 | 1
C=CCNC(=O)CN(c1cccc(Br)c1)S(C)(=O)=O | -28 | 0.9 | 12 | -0.11 | 1.3
